Structures are written as SMILES. Active and inactive are the calls of the source. The call rests on the fitted dose curve; in most records, active means well fitted curve in the direction sought with a large enough effect in the repeat runs; inconclusive means weak or mixed curves; inactive means flat fitted curve, though single readings scatter.
On the % scale 0 is the no-effect control and ±100 the full control effect.

The nature of the first assay: qHTS assay to test for compound auto fluorescence at 535 nm (green) in HepG2 cells (AID 720675). Further: potency means the concentration at half of the fitted maximal effect. The settings on record: green autofluorescence 485/535 nm, 1 h; series mostly up to 91.3 µM; fluorescence, % of fluorescein control: at the top concentration.
Take `NCC(=O)CCC(=O)O`: the “fluorescence, % of fluorescein control” value was -0.0622% [at 46 µM] (inactive).

For `O=C1OC(=O)C2C3C=CC(C3)C12` (stereo unspecified), the “fluorescence, % of fluorescein control” value is -0.0042% (inactive).

On to `C=C(C)C(=O)OCCOCC`, for which the “fluorescence, % of fluorescein control” value is 0.0036% (inactive).

For the molecule `CC1(c2ccccc2)OC(C(=O)O)=CC1=O` (stereo unspecified), the “fluorescence, % of fluorescein control” value was 0.0479% [at 46 µM] (inactive).

In the case of `C[N+](C)(C)CCOC(=O)CCC(=O)OCC[N+](C)(C)C`, the “fluorescence, % of fluorescein control” value is -0.118% [at 46 µM] (inactive).

For the molecule `CCOC(=O)Cc1cccc2ccccc12`, the “fluorescence, % of fluorescein control” value is 0.111% (inactive).

Regarding `CC(=O)c1ccc2c(c1)N(CCCN(C)C)c1ccccc1S2`, the fluorescence, % of fluorescein control is 0.0535% [at 18.6 µM] (inactive).

On to `CN1CCN(C(c2ccccc2)c2ccccc2)CC1`, for which the fluorescence, % of fluorescein control was -0.189% [at 18.6 µM] (inactive).

As to `Clc1ccc(Cn2c(CN3CCCC3)nc3ccccc32)cc1`, the fluorescence, % of fluorescein control was 0.097% [at 18.6 µM] (inactive).

For `CC1=CC=C(C(C)C)CC1`, the “fluorescence, % of fluorescein control” value is -0.0045% (inactive).

On to `C[C@H]1C[C@H]2[C@@H]3CCC4=CC(=O)C=C[C@]4(C)[C@@]3(Cl)[C@@H](O)C[C@]2(C)[C@@]1(O)C(=O)CO`, for which the “fluorescence, % of fluorescein control” value is 0.0032% [at 46 µM] (inactive).

Turning to `CCCCCCCCO[C@@H]1O[C@H](CO)[C@@H](O)[C@H](O)[C@H]1O`, the “fluorescence, % of fluorescein control” value was -0.148% (inactive).

In the case of `CC(C)(O)c1ccc(CNC(=O)c2cccnc2Oc2ccc(F)cc2)cc1`, the “fluorescence, % of fluorescein control” value is -0.0167% (inactive).

Regarding `c1ccc(CNCCNCc2ccccc2)cc1`, the “fluorescence, % of fluorescein control” value is -0.0459% [at 46 µM] (inactive).

With `COC(C)OC`, the “fluorescence, % of fluorescein control” value was -0.0122% (inactive).

Regarding `O=S(=O)(Oc1ccc(Cl)cc1)c1ccccc1`, the “fluorescence, % of fluorescein control” value is 0.151% (inactive).

`COS(=O)(=O)C(F)(F)F`: the “fluorescence, % of fluorescein control” value is -0.0677% [at 95.7 µM] (inactive).

For `CCNc1cc(O)ccc1C`, the “fluorescence, % of fluorescein control” value was 2.74% (inactive).

Turning to `Nc1cccc([N+](=O)[O-])c1`, the “fluorescence, % of fluorescein control” value was -0.0049% (inactive).

For `CC/C=C\CCOC(=O)CC`, the “fluorescence, % of fluorescein control” value was -0.0156% (inactive).

On to `O=C(c1ccc(F)cc1)C1CCN(CCn2c(=S)[nH]c3ccccc3c2=O)CC1`, for which the “fluorescence, % of fluorescein control” value is -0.0117% [at 46 µM] (inactive).

As for `CCN(CC)c1ccc2c(-c3ccccc3C(=O)O)c3ccc(=[N+](CC)CC)cc-3oc2c1`, the Potency was 31.6 µM (active).

`CC(C)CC(=O)C1C(=O)c2ccccc2C1=O`: the “fluorescence, % of fluorescein control” value is -0.0213% (inactive).

Take `ClCCOCCOCCCl`: the “fluorescence, % of fluorescein control” value is 0.112% (inactive).

In the case of `CCCCc1ncc(/C=C(\Cc2cccs2)C(=O)O)n1Cc1ccc(C(=O)O)cc1`, the “fluorescence, % of fluorescein control” value is 0.0184% [at 46 µM] (inactive).

Consider `CN(C)C(=O)NC1(c2ccccc2)CCN(CC[C@@]2(c3ccc(F)c(F)c3)CN(C(=O)c3ccccc3)CCO2)CC1`, for which the “fluorescence, % of fluorescein control” value was -0.0038% (inactive).

Take `CC(=O)NO`: the “fluorescence, % of fluorescein control” value was -0.123% [at 46 µM] (inactive).

For the molecule `CC1=CCCC(C)(C)C12CCC(C)O2` (stereo unspecified), the “fluorescence, % of fluorescein control” value was -0.0216% (inactive).

`Nc1ccccc1S(=O)(=O)c1ccccc1`: the “fluorescence, % of fluorescein control” value was 0.0588% (inactive).

Consider `COc1ccc(C(=O)c2ccc(OC)cc2O)c(O)c1`, for which the “fluorescence, % of fluorescein control” value is -0.0158% (inactive).

With `C#CCN(C)CCCOc1ccc(Cl)cc1Cl`, the “fluorescence, % of fluorescein control” value is -0.002% [at 46 µM] (inactive).

With `C=CC1CC2C=CC1C2` (stereo unspecified), the “fluorescence, % of fluorescein control” value was -0.0375% (inactive).

Take `CC(=O)c1ccc2c(c1)N(CCCN1CCC(CCO)CC1)c1ccccc1S2`: the fluorescence, % of fluorescein control was 0.043% [at 18.6 µM] (inactive).

`COC(=O)C1=C(C)NC(COC(N)=O)=C(C(=O)OC(C)C)C1c1cccc(Cl)c1Cl` (stereo unspecified): the “fluorescence, % of fluorescein control” value was 0.0432% [at 46 µM] (inactive).

The nature of the next assay: qHTS assay to test for compound auto fluorescence at 460 nm (blue) in HEK293 cells (AID 720678). Particulars: blue autofluorescence 405/460 nm; series mostly up to 91.3 µM; fluorescence, % of triamterene: at the top concentration. The essentials:
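HEK293 cells (2,000 per well, medium with 10% dialyzed FBS) attached for 4-5 hr at 37C, then received compound and stood overnight at 37C, 5% CO2. Blue fluorescence was read at Ex/Em 405/460 nm and expressed relative to triamterene.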
In the case of `NCC(=O)CCC(=O)O`, the “fluorescence, % of triamterene” value is 0.0239% [at 46 µM] (inactive).

For the molecule `O=C1OC(=O)C2C3C=CC(C3)C12` (stereo unspecified), the “fluorescence, % of triamterene” value was 0.0949% (inactive).

For `C=C(C)C(=O)OCCOCC`, the “fluorescence, % of triamterene” value was -0.0389% (inactive).

For the molecule `CC1(c2ccccc2)OC(C(=O)O)=CC1=O` (stereo unspecified), the “fluorescence, % of triamterene” value was 0.0134% [at 46 µM] (inactive).

For `C[N+](C)(C)CCOC(=O)CCC(=O)OCC[N+](C)(C)C`, the “fluorescence, % of triamterene” value was 0.142% [at 46 µM] (inactive).

Consider `CCOC(=O)Cc1cccc2ccccc12`, for which the “fluorescence, % of triamterene” value was -0.0265% (inactive).

As for `CC(=O)c1ccc2c(c1)N(CCCN(C)C)c1ccccc1S2`, the fluorescence, % of triamterene is -0.118% [at 18.6 µM] (inactive).

As to `CN1CCN(C(c2ccccc2)c2ccccc2)CC1`, the fluorescence, % of triamterene is -0.0167% [at 18.6 µM] (inactive).

Take `Clc1ccc(Cn2c(CN3CCCC3)nc3ccccc32)cc1`: the fluorescence, % of triamterene was 0.123% [at 18.6 µM] (inactive).

For `CC1=CC=C(C(C)C)CC1`, the “fluorescence, % of triamterene” value is 0.216% (inactive).

Consider `C[C@H]1C[C@H]2[C@@H]3CCC4=CC(=O)C=C[C@]4(C)[C@@]3(Cl)[C@@H](O)C[C@]2(C)[C@@]1(O)C(=O)CO`, for which the “fluorescence, % of triamterene” value was -0.141% [at 46 µM] (inactive).

For the molecule `CCCCCCCCO[C@@H]1O[C@H](CO)[C@@H](O)[C@H](O)[C@H]1O`, the “fluorescence, % of triamterene” value was -0.0312% (inactive).

Consider `CC(C)(O)c1ccc(CNC(=O)c2cccnc2Oc2ccc(F)cc2)cc1`, for which the “fluorescence, % of triamterene” value was 0.107% (inactive).

Take `c1ccc(CNCCNCc2ccccc2)cc1`: the “fluorescence, % of triamterene” value is -0.0146% [at 46 µM] (inactive).

As for `COC(C)OC`, the “fluorescence, % of triamterene” value was -0.217% (inactive).

As for `CC(COCCO)OCCO` (stereo unspecified), the “fluorescence, % of triamterene” value was -0.0622% (inactive).

For the molecule `O=S(=O)(Oc1ccc(Cl)cc1)c1ccccc1`, the “fluorescence, % of triamterene” value was -0.108% (inactive).

For `COS(=O)(=O)C(F)(F)F`, the “fluorescence, % of triamterene” value is -0.0186% [at 95.7 µM] (inactive).

With `CCNc1cc(O)ccc1C`, the “fluorescence, % of triamterene” value is 3.22% (inactive).

Consider `Nc1cccc([N+](=O)[O-])c1`, for which the “fluorescence, % of triamterene” value is 0.0883% (inactive).

In the case of `CC/C=C\CCOC(=O)CC`, the “fluorescence, % of triamterene” value was -0.111% (inactive).

For the molecule `O=C(c1ccc(F)cc1)C1CCN(CCn2c(=S)[nH]c3ccccc3c2=O)CC1`, the “fluorescence, % of triamterene” value was -0.108% [at 46 µM] (inactive).

Consider `CCN(CC)c1ccc2c(-c3ccccc3C(=O)O)c3ccc(=[N+](CC)CC)cc-3oc2c1`, for which the “fluorescence, % of triamterene” value was 0.767% (inactive).

For `CC(C)CC(=O)C1C(=O)c2ccccc2C1=O`, the “fluorescence, % of triamterene” value is 0.066% (inactive).

Take `ClCCOCCOCCCl`: the “fluorescence, % of triamterene” value was -0.0996% (inactive).

Regarding `CCCCc1ncc(/C=C(\Cc2cccs2)C(=O)O)n1Cc1ccc(C(=O)O)cc1`, the “fluorescence, % of triamterene” value is 0.233% [at 46 µM] (inactive).

Consider `CN(C)C(=O)NC1(c2ccccc2)CCN(CC[C@@]2(c3ccc(F)c(F)c3)CN(C(=O)c3ccccc3)CCO2)CC1`, for which the “fluorescence, % of triamterene” value was -0.0083% (inactive).

On to `CC(=O)NO`, for which the “fluorescence, % of triamterene” value is -0.14% [at 46 µM] (inactive).

Turning to `COc1cc2nc(N3CCN(C(=O)C4COc5ccccc5O4)CC3)nc(N)c2cc1OC` (stereo unspecified), the “fluorescence, % of triamterene” value was 0.0608% [at 46 µM] (inactive).

With `CC1=CCCC(C)(C)C12CCC(C)O2` (stereo unspecified), the “fluorescence, % of triamterene” value was 0.152% (inactive).

On to `Nc1ccccc1S(=O)(=O)c1ccccc1`, for which the “fluorescence, % of triamterene” value is 0.0319% (inactive).

For `COc1ccc(C(=O)c2ccc(OC)cc2O)c(O)c1`, the “fluorescence, % of triamterene” value is 0.0842% (inactive).

On to `C#CCN(C)CCCOc1ccc(Cl)cc1Cl`, for which the “fluorescence, % of triamterene” value is 0.0209% [at 46 µM] (inactive).

With `C=CC1CC2C=CC1C2` (stereo unspecified), the “fluorescence, % of triamterene” value was 0.0237% (inactive).

As to `CC(=O)c1ccc2c(c1)N(CCCN1CCC(CCO)CC1)c1ccccc1S2`, the fluorescence, % of triamterene was -0.0315% [at 18.6 µM] (inactive).

In the case of `COC(=O)c1ccc(I)cc1S(=O)(=O)NC(=O)Nc1nc(C)nc(OC)n1`, the “fluorescence, % of triamterene” value is -0.224% (inactive).

As to `C=C1[C@H]2CC[C@@H]3[C@H]2C(C)(C)CCC[C@]13C`, the “fluorescence, % of triamterene” value was -0.0593% (inactive).

Source of the values: PubChem BioAssay (Tox21).
